# HP1b chromo inh = HP1-beta chromodomain-methylated histone interaction inhibition. P83916. AlphaScreen HP1-beta / biotin-H3K9me3 peptide binding. Potency, µM (top dose mostly 114 µM), for the others: top-dose activity change, negative = inhibition, hits mostly inhibitors. 390,000 compounds, 0.56% hits; further: potency means the concentration at half of the fitted maximal effect; nearly all actives have a fitted effect of over 70% in size
#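 AlphaScreen: HP1-beta (50 nM) preformed 30 min with biotin-H3(1-18)K9me3 peptide (50 nM) in PBS pH 7.4, 0.01% Tween-20. Compound added for 30 min at RT, then streptavidin donor/nickel chelate acceptor beads (10 ug/mL) for 30 min.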
# BAZ2B block = BAZ2B (human) inhibition. Q9UIF8. AlphaScreen BAZ2B-H3K14Ac peptide displacement. Potency, µM (titrated, usually from 114 µM), inactives show top-dose activity change, negative = inhibition, hits mostly inhibitors. 360,000 compounds, 4.4% hits. AID 504333; further: potency means the concentration at half of the fitted maximal effect; on the % scale 0 is the no-effect control and ±100 the full control effect; nearly all actives have a fitted effect of over 60% in size
# Target sequence (Q9UIF8 whole entry, looked up): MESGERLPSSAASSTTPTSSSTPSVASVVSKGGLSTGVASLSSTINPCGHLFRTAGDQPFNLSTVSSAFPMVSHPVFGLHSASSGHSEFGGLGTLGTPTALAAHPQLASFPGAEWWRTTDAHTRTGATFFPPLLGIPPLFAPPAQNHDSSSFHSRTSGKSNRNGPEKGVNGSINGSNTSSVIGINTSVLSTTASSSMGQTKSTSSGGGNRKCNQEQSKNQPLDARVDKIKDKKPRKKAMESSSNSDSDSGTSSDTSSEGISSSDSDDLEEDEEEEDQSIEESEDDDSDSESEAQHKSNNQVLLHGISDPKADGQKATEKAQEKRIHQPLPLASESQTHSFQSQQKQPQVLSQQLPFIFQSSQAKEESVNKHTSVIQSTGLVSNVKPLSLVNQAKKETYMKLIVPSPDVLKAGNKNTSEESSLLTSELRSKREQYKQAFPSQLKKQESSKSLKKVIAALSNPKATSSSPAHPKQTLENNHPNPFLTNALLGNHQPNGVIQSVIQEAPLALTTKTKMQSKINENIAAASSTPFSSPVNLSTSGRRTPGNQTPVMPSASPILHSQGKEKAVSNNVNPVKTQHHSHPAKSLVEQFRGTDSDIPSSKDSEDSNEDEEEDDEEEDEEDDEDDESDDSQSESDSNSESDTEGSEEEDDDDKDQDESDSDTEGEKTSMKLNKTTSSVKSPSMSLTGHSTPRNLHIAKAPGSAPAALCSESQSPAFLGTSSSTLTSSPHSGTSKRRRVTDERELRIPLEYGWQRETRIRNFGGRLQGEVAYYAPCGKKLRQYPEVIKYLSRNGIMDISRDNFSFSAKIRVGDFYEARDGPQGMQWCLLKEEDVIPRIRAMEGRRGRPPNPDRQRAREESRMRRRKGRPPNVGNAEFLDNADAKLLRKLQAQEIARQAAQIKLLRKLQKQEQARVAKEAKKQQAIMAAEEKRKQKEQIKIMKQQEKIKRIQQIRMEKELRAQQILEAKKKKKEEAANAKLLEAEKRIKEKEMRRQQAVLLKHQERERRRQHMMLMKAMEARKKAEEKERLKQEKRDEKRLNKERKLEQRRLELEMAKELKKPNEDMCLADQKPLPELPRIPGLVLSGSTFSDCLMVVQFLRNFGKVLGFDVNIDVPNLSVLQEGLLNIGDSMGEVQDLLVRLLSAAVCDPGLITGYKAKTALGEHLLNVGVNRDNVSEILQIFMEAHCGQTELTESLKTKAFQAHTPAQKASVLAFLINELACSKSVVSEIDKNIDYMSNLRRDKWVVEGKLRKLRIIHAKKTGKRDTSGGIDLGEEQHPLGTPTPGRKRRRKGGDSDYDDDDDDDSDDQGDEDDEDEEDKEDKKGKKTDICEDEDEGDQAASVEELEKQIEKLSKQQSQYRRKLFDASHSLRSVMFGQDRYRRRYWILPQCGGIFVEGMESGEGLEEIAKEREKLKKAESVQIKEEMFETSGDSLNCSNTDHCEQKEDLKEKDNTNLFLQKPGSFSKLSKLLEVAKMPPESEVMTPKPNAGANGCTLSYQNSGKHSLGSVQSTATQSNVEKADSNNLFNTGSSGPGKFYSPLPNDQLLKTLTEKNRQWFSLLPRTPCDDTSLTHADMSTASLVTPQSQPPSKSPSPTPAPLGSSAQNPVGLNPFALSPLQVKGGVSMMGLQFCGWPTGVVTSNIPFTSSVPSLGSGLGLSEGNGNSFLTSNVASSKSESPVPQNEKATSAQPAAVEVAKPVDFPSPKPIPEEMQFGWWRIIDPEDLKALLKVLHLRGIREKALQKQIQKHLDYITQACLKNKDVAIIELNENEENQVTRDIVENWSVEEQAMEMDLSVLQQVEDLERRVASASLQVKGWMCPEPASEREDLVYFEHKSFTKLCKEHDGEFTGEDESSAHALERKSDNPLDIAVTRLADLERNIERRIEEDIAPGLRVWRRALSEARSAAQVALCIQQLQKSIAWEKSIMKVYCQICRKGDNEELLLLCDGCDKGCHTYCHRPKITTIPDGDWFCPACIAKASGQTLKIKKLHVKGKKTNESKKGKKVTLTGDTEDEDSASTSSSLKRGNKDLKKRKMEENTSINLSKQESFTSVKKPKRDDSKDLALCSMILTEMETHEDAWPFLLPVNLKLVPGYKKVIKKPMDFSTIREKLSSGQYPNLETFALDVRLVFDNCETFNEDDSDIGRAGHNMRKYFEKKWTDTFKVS
#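 AlphaScreen luminescence quantifies BAZ2B engagement of H3K14Ac peptide; the protein and biotinylated peptide are both at 50 nM final, buffer PBS pH 7.4 with 0.01% Tween-20, all steps at room temperature.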
# JMJD2A Tudor = blocks the human JMJD2A Tudor domain. AlphaScreen JMJD2A-Tudor / H3K4me3 peptide binding. AID 504339. O75164. 390,000 compounds, 4.4% hits. Potency, µM (series often up to 114 µM), inactives show top-dose activity change, negative = inhibition, hits mostly inhibitors; further: potency means the concentration at half of the fitted maximal effect; on the % scale 0 is the no-effect control and ±100 the full control effect; nearly all actives have a fitted effect of over 50% in size
# G9a inh = blocks human histone lysine methyltransferase G9a; G9a H3K9 monomethylation, AlphaScreen, 2 h; Potency, µM (highest dose often 102 µM), without a hit: at the top dose activity, negative = inhibition, usual class: inhibitors; Q96KQ7; AID 504332; 350,000 compounds, 8.8% hits; further: potency means the concentration at half of the fitted maximal effect; on the % scale 0 is the no-effect control and ±100 the full control effect; nearly all actives have a fitted effect of over 75% in size
#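 Enzyme 20 nM + cpd, 15 min RT; add b-H3K9 pep 500 nM / SAM 20 uM; 2 h RT; anti-H3K9me1 Ab 0.5 ug/mL + SA donor / anti-rabbit acceptor beads 20 ug/mL each, 10 min; AlphaScreen read.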
# L3MBTL1 inh = blocks human L3MBTL1; 230,000 compounds, 0.66% hits; Potency, µM (doses to about 57.1 µM), inactives show at the highest dose activity, negative = inhibition, usual class: inhibitors; AlphaScreen L3MBTL1–H3K9me1 peptide binding; further: potency means the concentration at half of the fitted maximal effect; on the % scale 0 is the no-effect control and ±100 the full control effect; nearly all actives have a fitted effect of over 60% in size
#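 AlphaScreen assay: L3MBTL1 (50 nM final) was preincubated 30 min at room temperature with biotinylated H3(1-15)K9me1 peptide (75 nM final), then 30 min with library compounds; streptavidin donor and nickel chelate acceptor beads (10 ug/mL final) added, 30 min dark.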
# PI5P4K alpha inh = inhibitors of human PI5P4K alpha. max response, %. PI5P4Kalpha enzyme, ADP-Glo luminescence, 60 min; active compounds read low. 330,000 compounds, 1.2% hits. P48426; active means max response of -50% or lower; inconclusive means between -30% and -50%; inactive means -30% or higher; further: value at the top dose of about 77 µM; on the % scale 0 is the no-effect control and ±100 the full control effect
#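 Controls without substrate or without enzyme flank wells where PI5P4Kalpha converts substrate using 5 microM ATP (final). Incubation lasts 60 minutes at room temperature; ADP formed is read by ADP-Glo luminescence.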
# Numbers without * were called inactive; u = inconclusive; x = not tested or not shown; ! = not confirmed by another sample; [ ] = remark or other dose. Shown are actives, neighbours in structure and some others; about 11% of the full set was active somewhere. Unless noted, the call rests on the fitted dose curve; in most records, active means well fitted inhibition curve with a large enough effect; inconclusive means small, poorly fitted or top-dose-only effect; inactive means no such curve, though single readings can be large or run the other way.
SMILES,HP1b chromo inh,BAZ2B block,JMJD2A Tudor,G9a inh,L3MBTL1 inh,PI5P4K alpha inh
Cc1ccc[n+](-c2nc3ccccc3nc2C(=C=[N-])C#N)c1,6%,u,-6%,50µM*!,0%,7
Cc1nn(-c2ccccc2)c2[nH]c(=O)c(CNc3ccc4c(c3)OCCO4)cc12,-36%,35µM*,u,11µM*,-19%,0
CC(C)C(=O)Nc1cccc(NC(=S)NC(=O)c2ccccc2Cl)c1,34%,-22%,-30%,-50%[59 µM],-4%,-1
COc1ccc(CN=C(C)c2c(C(F)(F)F)[nH]n(-c3nc4ccccc4s3)c2=O)cc1,13%,7%,-10%,-2%[59 µM],x,x
C/C(=N\NC(N)=O)C1CC(CC(C)C)C(=O)O1 (stereo not given),41%,-15%,-7%,22%[12.7 µM],2%,20
CS(=O)(=O)C1=NSC2=NC(=O)/C(=C\c3ccc(OC(=O)c4ccco4)c(Br)c3)C(=N)N21,-5%[57 µM],56µM*,u,20µM*,x,-73*
Nc1ccc(N=Nc2ccccc2)c(N)n1,31%,u,-5%,11µM*,-11%,1
CCCC(=O)NC(c1ccc(OC)cc1)c1ccc2cccnc2c1O (stereo not given),8%,20µM*,79µM*,x,u,3
CN1CCN(c2ncnc3ccc(-c4cccc(NS(C)(=O)=O)c4)cc23)CC1,x,x,x,0%[0.501 µM],x,x
Cc1ccc(-n2c(C)cc(C(=O)NS(=O)(=O)c3ccc(C)cc3)c2C)cc1,2%,u,-29%,50µM*,-12%,-1
CCOc1ccc(N2C(=O)C(=O)/C(=C(/O)c3ccccc3)C2c2ccccc2[N+](=O)[O-])cc1 (stereo not given),7%,-8%,-27%,45µM*,4%,7
CCOC(=O)C1CCN(C(=O)c2cnn(-c3ccc(F)cc3)c2-n2cccc2)CC1,49%,-22%,-18%,-34%[59 µM],x,x
COc1ncc2nc(C)c(=O)n(CCC#N)c2n1,x,x,x,-5%[12.7 µM],x,x
CCC(CO)Oc1cc(NC(=O)c2cccc(C)c2)c2ncn(C(C)C)c2c1 (stereo not given),29%,x,-22%,x,-1%,-8
COc1cccc(/C=C2\SC(=S)N(CCC(=O)N3CCCCC3CCO)C2=O)c1 (stereo not given),u,32µM*,u,56µM*,x,5
Cc1ccc(C)c(S(=O)(=O)NCC(c2ccc3c(c2)OCO3)N2CCOCC2)c1 (stereo not given),14%,12%,-17%,0%,3%,6
COC(=O)c1cccnc1-n1c(=O)c2cccnc2n(CC(=O)Nc2ccccc2F)c1=O,17%,0%,-2%,-8%[59 µM],x,x
CCC1CCc2c(sc(NC(=O)c3ccco3)c2C(N)=O)C1 (stereo not given),71%,2%,u,13%[59 µM],-4%,-17
O=C(CCl)c1ccc(Cc2ncc(C(F)(F)F)cc2Cl)s1,30%,u,79µM*,u,-6%,2
CC1=C(C#N)C(=O)NC(=O)/C1=C\c1ccc(-c2cc(C)c(C)cc2[N+](=O)[O-])o1,u,45µM*,56µM*,10µM*,u,-65*
O=S(=O)(O)c1ccc(NN=Cc2ccccc2O)cc1,1%[57 µM],x,100µM*,x,x,-13
Cc1cccc(OCC(=O)Nc2cccc(C(=O)OCc3cc(=O)n4nc(C(C)C)sc4n3)c2)c1,6%,3%,-16%,14%[59 µM],x,x
Cn1ncc(Cl)c1C(=O)N1CCN(C23CC4CC(CC(C4)C2)C3)CC1,4%,-8%,89µM*,x,x,3
COc1ccc(-c2c[n+]3c4n2CCCCC4=C(c2ccc(Br)cc2)C3)cc1,-13%,40µM*,56µM*,8.9µM*,-11%,x
CCOc1ccc(OCCC(=O)OCC(=O)Nc2ccc(N3CCOCC3)cc2)cc1,20%,-30%,-24%,u,x,4
SMILES,HP1b chromo inh,BAZ2B block,JMJD2A Tudor,G9a inh,L3MBTL1 inh,PI5P4K alpha inh
CC1=NN(C(N)=S)C(=O)C1N=Nc1cccc(C(=O)O)c1 (stereo not given),12%,-22%,4µM*,0.71µM*,2%,-21
CCN(CC)c1ccc(/C=N/N2CCN(Cc3ccc(C)cc3C)CC2)c(O)c1,20µM*,10µM*,22µM*,u,-8%,7
Cc1nn(CCC(=O)N2CCN(c3ccccc3F)CC2)c(C)c1S(=O)(=O)N1CCCC1,29%,-7%,-17%,18%[59 µM],x,x
Cc1nn2c(=O)cc(COC(=O)COc3ccc(F)cc3)nc2s1,20%,-11%,-5%,10%[59 µM],x,x
Cc1ccc(N2CCN(S(=O)(=O)c3ccc4c(c3)CC(=O)N4)CC2)cc1,x,x,-28%[229 µM],x,x,x
COC(=O)CC1C(=O)NCCN1C(=O)CSc1nc2ccccc2s1 (stereo not given),11%,x,-35%,7.1µM*,3%,-25
CC1=C(C(=O)Nc2ccc(C(=O)N3CCN(c4cccc(Cl)c4)CC3)cc2)SCCO1,-7%,u,u,45µM*,x,-7
O=[N+]([O-])c1ccc(-c2nnc3n2CCCCC3)cc1,-2%,-2%,-13%,60%,x,-1
O=C1NC(=S)N/C1=C/c1cccc([N+](=O)[O-])c1,16%,-12%,-16%,-4%,2%,0
O=C(CCSc1nc(-c2ccco2)cc(C(F)(F)F)n1)N1CCN(c2ccccn2)CC1,29%,-13%,-26%,u,1%[11.4 µM],-5
O=S(=O)(c1ccccc1)N1CCN(c2nc(-c3ccc(F)cc3)nc3cc(Cl)ccc23)CC1,65%,x,-11%,x,x,x
O=C(CNC(=O)c1cccc(F)c1)OCC(=O)N1CCN(C(=O)c2ccco2)CC1,34%,0%,-9%,-12%[59 µM],x,1
CC(C)(C)c1ccc(OCC(=O)Nc2c(C(=O)c3ccc(F)cc3)oc3ccccc23)cc1,55%,0%,20%,8%[59 µM],x,x
COc1cccc(CNC(=O)C(=O)NCC(c2ccco2)S(=O)(=O)c2cccs2)c1 (stereo not given),35%,0%,-10%,2%[59 µM],x,x
Cc1ccc(C)c(NC(=O)CSc2nc3c([nH]c4ccccc43)c(=O)n2-c2ccc(F)cc2)c1,11%[57 µM],1%,6%,-5%[59 µM],x,x
Cc1ccc(C(=O)N2C(=O)C(c3ccccc3)Oc3ccccc32)cc1 (stereo not given),118%,25%,42%,218%,29%,6
Cc1ccccc1-n1c(SC/C(O)=C(\C#N)c2nc3ccccc3[nH]2)nnc1-c1ccncc1,u,-2%,79µM*,u,-2%,u
NC(=O)c1sc2nc(-c3cccnc3)ccc2c1N,35%,-28%,-17%,10µM*,x,u
O=C(c1ccc(Cl)cc1)c1c[nH]c(C(=O)NNc2ccccc2)c1,34%,-31%,-12%,20µM*,0%,-21
COc1cccc(Nc2nc(-c3sc(NC(=O)c4ccco4)nc3C)cs2)c1,-32%,u,u,40µM*,-4%,-30
c1ccc(-c2nn3c(Cn4nnc5ccccc54)nnc3s2)nc1,-28%,-31%,u,u,u,x
c1ccc2oc(-c3csc(NCC4CCCO4)n3)cc2c1 (stereo not given),u,u,u,40µM*,-23%,4
COc1cc(CN2CCN(S(=O)(=O)c3ccc(NC(C)=O)cc3)CC2)cc(OC)c1OC,u,50µM*,22µM*,25µM*,x,x

# Assay outcomes deposited in PubChem BioAssay by National Center for Advancing Translational Sciences (NCATS).
